Shown are actives, neighbours in structure and some others; about 2.8% of the full set was active somewhere.
SNCA expr inhib: Primary qHTS assay for inhibitors of alpha-synuclein gene (SNCA) expression; HEK-293 SNCA-luciferase knock-in, luminescence, 24 h; Potency, µM (top dose mostly 57.2 µM), for inactives: at the highest dose activity change, negative = inhibition, actives largely listed as inhibitors; actives 0.17% (n = 140,000);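 further: potency means the concentration at half of the fitted maximal effect; plate controls were DMSO cells for no effect and cell-free wells for full effect; nearly all actives have a fitted effect of over 45% in size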
KDM5B inh: Primary screen for KDM5B Histone Demethylases FDH-coupled qHTS | Lysine-specific demethylase 5B (Homo sapiens), Q9UGL1 | Potency, µM (titrated, usually from 57.7 µM), most hits filed as inhibitors | KDM5B demethylase, FDH-coupled NADH fluorescence (FDH is formaldehyde dehydrogenase) | actives 2.6% (n = 220,000) | AID 1347165, 2019; further: potency means the concentration at half of the fitted maximal effect; 0% is about no effect; nearly all actives have a fitted effect of over 70% in size
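Coupled FDH/NAD⁺ fluorescence readout. KDM5BΔAP 200 nM final; compound titration, 10 min RT preincubation; substrate mix 12.5 µM H3K4me3, 25 µM 2-OG, 50 µM Fe(II), 100 µM ascorbate, 0.25 mM NAD⁺, 0.25 U/mL FDH; ΔRFU over 30 min.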
IP6K1 inh: Primary qHTS assay for small molecule inhibitors of Inositol hexaphosphate kinase 1 (IP6K1); Inositol hexakisphosphate kinase 1 (Homo sapiens), Q92551; IP6K1 kinase, ADP-Glo luminescence, 2 h; hits give low values; activity change, % (series mostly up to about 58 µM); actives 0.81% (n = 140,000); AID 1645851, 2021; in the data active means activity change below about -25%; further: on the % scale 0 is the no-effect control and ±100 the full control effect
Target sequence (Q92551 whole entry, looked up): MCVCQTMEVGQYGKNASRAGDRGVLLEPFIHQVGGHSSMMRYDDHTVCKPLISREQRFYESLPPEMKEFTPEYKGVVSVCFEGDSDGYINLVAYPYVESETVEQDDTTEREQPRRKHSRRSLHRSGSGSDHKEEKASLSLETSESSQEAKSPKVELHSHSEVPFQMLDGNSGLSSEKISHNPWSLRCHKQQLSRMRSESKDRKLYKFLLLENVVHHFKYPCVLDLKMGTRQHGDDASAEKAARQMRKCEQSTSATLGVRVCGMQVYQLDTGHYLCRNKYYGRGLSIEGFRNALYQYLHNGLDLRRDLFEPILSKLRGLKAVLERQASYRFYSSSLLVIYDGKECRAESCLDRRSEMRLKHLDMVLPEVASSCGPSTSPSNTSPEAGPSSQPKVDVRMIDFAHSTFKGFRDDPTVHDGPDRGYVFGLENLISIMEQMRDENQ
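ADP-Glo luminescence measures ADP made by human IP6K1 during a 2 h RT reaction with ATP/IP6 (mix at 1.3 mM/130 uM); top library doses 57.5 and 19.1 uM final.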
SNCA viab count: GF-AFC viability counterscreen for inhibitors of alpha-synuclein gene (SNCA) expression; Potency, µM (titrated, usually from 57.1 µM), for inactives: at the top dose activity change, negative = cytotoxicity, actives largely listed as cytotoxic; actives 0.12% (n = 150,000); AID 1671193, 2021; HEK-293-SNCA-luc viability, GF-AFC fluorescence, 24 h;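 further: potency means the concentration at half of the fitted maximal effect; 0% = DMSO-treated cells and -100% = medium-only wells without cells; nearly all actives have a fitted effect of over 30% in size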
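HEK-293-SNCA-luc cells (1500/well) plated 24 h, then exposed 24 h to a dilution series; GF-AFC added 30 min at 37C, fluorescence 405/540 nm; normalised to medium-only and DMSO wells, Hill fit.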
An asterisk follows results filed as active; [ ] = another dose, or the depositor's remark. Unless noted, the call rests on the fitted dose curve; in most records, active means well fitted curve in the direction sought with a large enough effect; inconclusive means small, poorly fitted or top-dose-only effect, or another doubt; inactive means no such curve, though single readings can be large; an effect the other way counts as inactive or inconclusive.

How did N#CC1CCN(C(=O)C2CCc3nnc(-c4ccc(Cl)cc4Cl)n32)CC1 (stereo unspecified) do in these assays?
SNCA expr inhib: 7.2%; KDM5B inh: inactive; IP6K1 inh: 6.9; SNCA viab count: -0.5%

How did CCn1ncc(N2CCC(NC(=O)C(C)C)CC2)cc1=O do in these assays?
SNCA expr inhib: -7.5%; KDM5B inh: inactive; IP6K1 inh: 45.0; SNCA viab count: 9.8%

What do the screens show for `COc1cccc(N2CCN(Cc3cn(-c4ccccc4)nn3)CC2(C)C)c1`?
SNCA expr inhib: 0.4%; KDM5B inh: inactive; IP6K1 inh: -7.2; SNCA viab count: 6.4%

Results for O=C(c1cc(Br)cn2ccnc12)N1CCCC1 ?
SNCA expr inhib: -21.9%[87.6 µM]; KDM5B inh: 35.5µM*; IP6K1 inh: -17.6; SNCA viab count: 3.6%[87.6 µM]

What do the screens show for `O=C(C1CCCN1c1nc2ncccc2o1)N1CCOCC1` (stereo unspecified)?
SNCA expr inhib: 8.3%[87.6 µM]; KDM5B inh: 28.2µM*; IP6K1 inh: -5.5; SNCA viab count: 7.4%[87.6 µM]

What do the screens show for `CCCn1cc2c3c(cccc31)CN(C(=O)COc1ccc(F)cc1)CC2`?
SNCA expr inhib: -3.5%; KDM5B inh: 31.6µM*; IP6K1 inh: 23.1; SNCA viab count: 6.8%

Results for O=C(CCc1ccccc1)NCc1nnc2c(-c3nc(C4CC4)no3)cccn12 ?
SNCA expr inhib: 1.8%; KDM5B inh: 28.2µM*; IP6K1 inh: 4.3; SNCA viab count: -3.4%

Results for C[C@@H](NC(=O)Nc1ccc(Cl)cc1)c1onc(-c2ccccc2)c1C(=O)O ?
SNCA expr inhib: 0.8%[87.6 µM]; KDM5B inh: inactive; IP6K1 inh: 3.2; SNCA viab count: 3.5%[87.6 µM]

Results for Cc1cccc(N2CCN(c3ncncc3-c3nc(-c4ccccc4)no3)CC2)c1 ?
SNCA expr inhib: 78.8%; KDM5B inh: 22.4µM*; IP6K1 inh: 1.5; SNCA viab count: 3.7%

What do the screens show for `CNC(=O)c1cc(C2CC2)nc2onc(C3CCN(C(=O)NC4CCCC4)C3)c12` (stereo unspecified)?
IP6K1 inh: -2.7

Results for COCCn1cnc2ccc(-c3ccccc3)nc2c1=O ?
SNCA expr inhib: 35.5%[87.6 µM]; KDM5B inh: 35.5µM*; IP6K1 inh: -6.1; SNCA viab count: 7.9%[87.6 µM]

Results for COc1ccccc1CNC(=O)[C@H]1CCC[C@H]1NC(=O)c1ccncc1 ?
SNCA expr inhib: -0.4%; KDM5B inh: inactive; IP6K1 inh: 16.8; SNCA viab count: inconclusive

How did Cc1noc(C)c1[S+](=O)([O-])N1CCC(C(=O)N2CCC(N3CCOC3=O)CC2)CC1 do in these assays?
SNCA expr inhib: inconclusive; IP6K1 inh: -3.9; SNCA viab count: 6.1%

What do the screens show for `O=C(NCc1ccccc1)c1ccc2nccn2c1`?
SNCA expr inhib: 171.6%[87.6 µM]; IP6K1 inh: 8.2; SNCA viab count: -2.1%[87.6 µM]

What do the screens show for `O=C(NCCN1CCOCC1)c1ccc2oc(-c3cccnc3)nc2c1`?
SNCA expr inhib: 8.4%[87.6 µM]; IP6K1 inh: 2.6; SNCA viab count: 6.3%[87.6 µM]

What do the screens show for `CN(C)c1cccc(-c2cnc(Nc3cncnc3)c3c2CCO3)c1`?
SNCA expr inhib: 42.9%[87.6 µM]; KDM5B inh: inactive; IP6K1 inh: -18.1; SNCA viab count: -9.4%[87.6 µM]

What do the screens show for `O=c1c2nc(-c3ccncc3)ccc2ncn1-c1ccccc1`?
SNCA expr inhib: 10.8%[87.6 µM]; KDM5B inh: inactive; IP6K1 inh: 15.8; SNCA viab count: 1.9%[87.6 µM]

Results for Cc1cn2nc(C(=O)Nc3cccc(F)c3C)cc2c(N2CCCC2)n1 ?
SNCA expr inhib: 4.2%; KDM5B inh: 25.1µM*; IP6K1 inh: 0.0; SNCA viab count: inconclusive

How did Cc1nc(-c2ccccc2)n(Cc2nc(-c3ccccc3)oc2C)c(=O)c1CCO do in these assays?
SNCA expr inhib: -19.5%; KDM5B inh: inactive; IP6K1 inh: -9.5; SNCA viab count: -8.8%

What do the screens show for `Cc1ccc(-c2ccccc2CN2CCC(C(=O)N3CCC(C#N)CC3)CC2)cc1Cl`?
SNCA expr inhib: -21.9%; IP6K1 inh: -12.9; SNCA viab count: 1.6%

How did COc1ccc(-n2cc(CN3CCC(CO)CC3)c(-c3cccc(F)c3)n2)cc1 do in these assays?
SNCA expr inhib: 1.2%; KDM5B inh: inconclusive; IP6K1 inh: 18.1; SNCA viab count: -4.4%

What do the screens show for `COc1cc(Cl)ccc1C(=O)N1CCC(Cc2nc(-c3ccc(F)cc3)no2)CC1`?
SNCA expr inhib: inconclusive; KDM5B inh: inactive; IP6K1 inh: -3.3; SNCA viab count: -19.3%

How did CC1(CNc2ccccc2)COc2ccc(C(=O)NCCN3CCOCC3)cc2N1 (stereo unspecified) do in these assays?
SNCA expr inhib: -18.1%[87.6 µM]; KDM5B inh: inactive; IP6K1 inh: -2.2; SNCA viab count: 13.4%[87.6 µM]

Results for CCCn1cc(CNC(=O)c2ccc3c(c2)n(CC)c(=O)c2ccnn23)c(C)n1 ?
SNCA expr inhib: 16.8%; KDM5B inh: 22.4µM*; IP6K1 inh: 27.3; SNCA viab count: 2.5%

What do the screens show for `Cn1c(C(=O)NCC2CC2)nc2nc(-c3ccccc3)c(Cl)cc21`?
SNCA expr inhib: -28.9%[87.6 µM]; KDM5B inh: 39.8µM*; IP6K1 inh: 3.2; SNCA viab count: 1.4%[87.6 µM]

How did COc1ccc(OC)c(CN2CCNc3cnc(-c4ccccc4)cc3C2)c1 do in these assays?
SNCA expr inhib: inconclusive; KDM5B inh: 31.6µM*; IP6K1 inh: -14.0; SNCA viab count: inconclusive

Results for CC1Cc2cc(-c3ccnc4ncnn34)ccc2O1 (stereo unspecified) ?
SNCA expr inhib: 35.1%; KDM5B inh: 28.2µM*; IP6K1 inh: -3.9; SNCA viab count: -1.6%

Results for COc1ccc(C(=O)NCC(=O)N2CCN(c3ccccn3)CC2)c(C)c1 ?
SNCA expr inhib: -15.4%; KDM5B inh: 22.4µM*; IP6K1 inh: 7.4; SNCA viab count: -5.8%

What do the screens show for `CC(=O)Nc1ccc(OCCC2CCCCC2)cc1`?
KDM5B inh: inactive

How did Cc1ccc(S(=O)(=O)C(C)C(=O)c2ccc(Cl)cc2)cc1 (stereo unspecified) do in these assays?
KDM5B inh: inactive

What do the screens show for `CCn1c(SCC(=O)OC)nc2c1c(=O)n(C)c(=O)n2C`?
KDM5B inh: inactive

How did CONC(=O)c1ccc(SC(F)(F)F)cc1 do in these assays?
KDM5B inh: inactive

How did CCCCS(=O)(=O)c1oc(-c2ccc(F)cc2)nc1S(=O)(=O)c1ccccc1 do in these assays?
SNCA expr inhib: inconclusive; KDM5B inh: inconclusive; IP6K1 inh: -12.8; SNCA viab count: 14.1µM*

Results for O=C(N[C@H](c1cccs1)C1CC(O)C1)c1cnn2cc(CCO)cnc12 (stereo partly specified) ?
SNCA expr inhib: -21.8%; KDM5B inh: 14.1µM*; IP6K1 inh: 0.0; SNCA viab count: -0.4%

Results for CCNC(=O)Nc1ccc2c(c1)CN(Cc1ccccc1OC)C(=O)C(C)O2 (stereo unspecified) ?
SNCA expr inhib: -10.8%; KDM5B inh: 28.2µM*; IP6K1 inh: 0.8; SNCA viab count: 12.5%
